For 40 compounds, Potency results are on record in PubChem BioAssay (NCATS).

Where “and” joins values, the source holds several entries; their conditions need not be identical. Identical values can stand only once. Records with an inconclusive call do not appear. Where a call stands in place of a potency, no number is given. Calls of active or inactive are those of the source. The call rests on the fitted dose curve; in most records, active means well fitted cell-killing curve with a large enough effect; inconclusive means small, poorly fitted or top-dose-only effect; inactive means flat fitted curve, though single readings scatter.
Potency means the concentration at half of the fitted maximal effect.

The experiment is described as follows: qHTS of pediatric cancer cell lines to identify multiple opportunities for drug repurposing: Primary screen for U-2 OS cells (AID 1347096). Further: nearly all actives have a fitted effect of over 50% in size. The conditions noted are these: U-2 OS viability, CellTiter-Glo luminescence, 48 h; series mostly up to 46 µM. An excerpt:
Drug repurposing or repositioning has been offered as a strategy for drug development in oncology programs. This approach has special potential for childhood cancers and other rare or orphan diseases, where the expected return on new drug development has been a disincentive to pharmaceuticals.
In this project we exploit the poly-pharmacology of drugs to discover new indications via phenotypic screening of a panel of 19 well-characterized cell lines derived from solid tumors seen in children and adolescents. The goal is to identify approved drugs with previously unrecognized anticancer properties that has the potential to reveal new mechanisms and biological processes involved in carcinogenesis or drug resistance. We employed a titration-based paradigm (quantitative high-throughput screening or qHTS), where all compounds were tested at multiple concentrations for their effect on cell viability. Concentration-response curves (CRCs) were derived directly from the primary screen, and both potency and efficacy values were used to identify compounds with robust bioactivity profiles. We screened the NIH Chemical Genomics Center (NCGC) Pharmaceutical Collection (NPC) and Mechanism Interrogation Plate (MIPE) small molecule collections of approved and investigational compounds against these cell lines; and measured metabolically active cells after 48 hours of compound treatment as a proxy for cell viability.
Assay Submitter: Nathalia J. Martinez, National Center for Advancing Translational Sciences, National Institutes of Health, Rockville, MD, USA; email: natalia.martinez@nih.gov
[1] Shen, M et al. Quantitative high-throughput phenotypic screening of pediatric cancer cell lines identifies multiple opportunities for drug repurposing. Oncotarget 2017 Dec 19;9(4):4758-4772. PMID 29435139.
The cells were obtained from University of North Carolina (UNC), Pediatric Preclinical Testing Program (PPT), and Coriell Institute (CI).
qHTS cell viability assay:
Cells were assayed in growth media at a density of 500-1,000 cells/well. Five microliters of cells were dispensed into 1,536-well, white, solid-bottom, TC-treated plates (Greiner Bio One) using a multidrop dispenser and incubated at 37 degrees C, 5% CO2, under a humidified atmosphere for 5 hours. Twenty-three nanoliters of compounds and controls (neutral control DMSO or positive control bortezomib at final concentration of 2.3 µM) were subsequently transferred by Kalypsys pintool. For primary screens, the MIPE collection was tested at 11-point dilutions (final concentrations range from 0.78 nM to 46 µM) and the NPC collection at 8-point dilutions (final concentrations range from 0.59 nM to 46 µM). Compounds tested in follow-up screens were assayed at 11-point dilutions. Cells were incubated for 48 hours, followed by addition of 3 µL of CellTiter-Glo (Promega). After a 15 min incubation at room temperature, samples were analyzed for luminescence intensity using a ViewLux High-throughput CCD imager equipped with clear filters.
A general note: In qHTS, concentration-response curves come from the screen itself.
`CO[C@H]1C=CO[C@@]2(C)Oc3c(C)c(O)c4c(O)c(c5c(c4c3C2=O)NC2(CCN(CC(C)C)CC2)N=5)=NC(=O)C(C)=CC=C[C@H](C)[C@H](O)[C@@H](C)[C@@H](O)[C@@H](C)[C@H](OC(C)=O)[C@H]1C`: the Potency entry was “inactive”. As for `CN(C)Cc1cccc(N=C(c2ccccc2)c2c(O)[nH]c3cc(C(=O)N(C)C)ccc23)c1`, the Potency result is “inactive”. As for `C[C@H]1[C@H](NC(=O)C(=NOC(C)(C)C(=O)O)c2csc(N)n2)C(=O)N1S(=O)(=O)O`, the Potency result was “inactive”. As for `COc1ccc2c(Oc3ccc(NC(=O)c4c(C)n(CC(C)(C)O)n(-c5ccccc5)c4=O)nc3)ccnc2c1`, the Potency result is “inactive”.

`COc1cc2ncnc(Nc3ccc(F)c(Cl)c3)c2cc1OCCCN1CCOCC1`: the Potency is 42900 nM (active). As for `N#Cc1ccc(NC(=O)Nc2ccccc2Br)c2n[nH]nc12`, the Potency entry was “inactive”.

Consider `CC(C)(C)Cn1c(N)nc2ccc(-c3[nH]c(C(C)(C)C)nc3-c3ccc(F)cc3)nc21`, for which the Potency result was “inactive”. As for `CCN1CCC[C@H]1CNC(=O)c1cc(S(N)(=O)=O)ccc1OC`, the entry is “inactive”; as for `CCOC(CN1C(=O)[C@](CC(=O)Nc2ccc(C)cc2)(NC(=O)Nc2ccc(C)cc2)c2ccccc21)OCC`, “inactive”; as for `NC(=O)c1ccc2nc(-c3ccc(Oc4ccc(Cl)cc4)cc3)[nH]c2c1`, “inactive”. Consider `CO[C@H]1C(=O)[C@]2(C)[C@@H](OC)C[C@H]3OC[C@@]3(OC(C)=O)[C@H]2[C@H](OC(=O)c2ccccc2)[C@]2(O)C[C@H](OC(=O)[C@H](O)[C@@H](NC(=O)OC(C)(C)C)c3ccccc3)C(C)=C1C2(C)C`, for which the Potency result is “inactive”. `CCNc1cc(NC2CCC(O)CC2)nc(Nc2ccc3c(ccn3Cc3ccccc3)c2)n1` (stereo not given): the Potency result is “inactive”. `CC(=O)CCCCn1c(=O)c2c(ncn2C)n(C)c1=O`: the Potency entry was “inactive”. As for `COc1ccc(-c2nc(N3CCOCC3)c3sc(CN(C)c4ncc(C(=O)NO)cn4)cc3n2)cn1`, the figure is 11.8 nM (active); as for `COc1ccc2c3c1OC1C[C@@H](O)C=C[C@@]31CCN(C)C2` (stereo not given in full), “inactive”. The value for `CCN(CC)C(=O)c1ccc(O)c(OC)c1` was “inactive”; that for `CNC(=O)c1ccc2cc(C3(O)CCn4cncc43)ccc2c1` (stereo not given) was “inactive”; that for `CN(C)Cc1ccc(-c2nc3cccc4c3n2CCNC4=O)cc1` was “inactive”.

For `O=c1c(-c2ccc(O)cc2)coc2cc(O[C@@H]3O[C@H](CO)[C@H](O)[C@H](O)[C@H]3O)ccc12`, the Potency result was “inactive”.

`COc1ccc(-c2coc3cc(O)ccc3c2=O)cc1`: the Potency entry is “inactive”.

Consider `O=C(O)Cc1cccc2ccccc12`, for which the Potency result is “inactive”. In the case of `O=C(N[C@@H](c1ccccc1)[C@@H]1CCCCN1)c1cccc(C(F)(F)F)c1Cl`, the Potency entry was “inactive”. The value for `O=C1C[C@@H](c2ccc(O)cc2)Oc2cc(O)cc(O)c21` was “inactive”; that for `O=c1cc(-c2cccc3c2Sc2ccccc2S3)oc(N2CCOCC2)c1` was “inactive”.

In the case of `CCN(CC)CCNC(=O)c1ccc(N)cc1`, the Potency entry is “inactive”. For `COc1ccc(C2CC(c3ccccc3)=NN2c2ccc(S(N)(=O)=O)cc2)cc1` (stereo not given), the Potency result was “inactive”. For the compound `O=C(CCCCCCC(=O)Nc1ccccc1)NO`, the Potency is 3.35 µM (active) and 4.69 µM (active). With `CC(C(=O)O)c1ccc(-c2ccccc2)c(F)c1` (stereo not given), the Potency result was “inactive”. The value for `CC1(C)O[C@H]2C[C@@H]3[C@H]4CCC5=CC(=O)C=C[C@]5(C)[C@@]4(F)[C@@H](O)C[C@]3(C)[C@]2(C(=O)CO)O1` was “inactive”; that for `CC[C@]1(O)C[C@@H]2CN(CCc3c([nH]c4ccccc34)[C@@](C(=O)OC)(c3cc4c(cc3OC)N(C=O)[C@@H]3C45CCN4CC=C[C@](CC)([C@H]45)[C@@H](OC(C)=O)[C@]3(O)C(=O)OC)C2)C1` (stereo not given in full) was “inactive”; that for `CCCCC1C(=O)N(c2ccccc2)N(c2ccccc2)C1=O` was “inactive”.

Turning to `CC(C)OC(=O)C(C)(C)Oc1ccc(C(=O)c2ccc(Cl)cc2)cc1`, the Potency entry is “inactive”. Regarding `C[N+]1(C)[C@@H]2CC(OC(=O)[C@H](CO)c3ccccc3)C[C@H]1[C@H]1O[C@@H]12` (stereo not given in full), the Potency entry was “inactive”. In the case of `O=C(CCN1CCN(C(=O)OCc2cc(Cl)cc(Cl)c2)CC1)c1ccc2[nH]c(=O)oc2c1`, the Potency entry is “inactive”.

Consider `C[N+](C)(C)CCCCCC[N+](C)(C)C`, for which the Potency entry was “inactive”. `COc1cc2nc(-c3ccc(N4CCN(C)CC4)cc3)nc(NCCN3CCOCC3)c2cc1OC`: the Potency is 935 nM (active). Regarding `N[C@@]1(C(=O)O)CS(=O)(=O)[C@H]2[C@H](C(=O)O)[C@H]21`, the Potency entry is “inactive”.

As for `NC(=O)c1cnc(-c2ccc(C3(N)CCC3)cc2)c(-c2ccccc2)c1`, the Potency result was “inactive”.

On to `COCCOC(=O)C1=C(C)NC2=C(C(=O)CC(c3ccccc3OC)C2)C1c1cccc(O)c1` (stereo not given), for which the Potency entry is “inactive”. In the case of `N[C@H](CSC(c1ccccc1)(c1ccccc1)c1ccccc1)C(=O)O`, the Potency entry was “inactive”.
